Our source for the normalized growth values is PubChem BioAssay AID1159580 (chemical genetic matrix, 2015).

The campaign covered roughly 5,500 compounds. About 2,000 (36%) were called active. About 18% were inconclusive and are not listed. The list shows a part of the results. Unmarked numbers belong to inactive results. No stated cut-off is given here; in the data, active means normalized growth mostly below about 0.91 (no sharp cut-off); inconclusive means no clear call, values can overlap the other calls; inactive means mostly above about 0.92.

The nature of the assay: chemical genetic growth profiling, strain panel (AID 1159580).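 Further: tested at 20 µM; growth read once vehicle control cultures reached saturation at 30 °C; 1 = growth at the plate median or of vehicle wells.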 The settings on record: S. cerevisiae deletion strains, growth OD.
The mark [1] stands for this setting: locus YAL013W, strain DEP1, stronger effect = lower value.
The mark [2] stands for this setting: locus YBR229C, strain ROT2, stronger effect = lower value.
[3] abbreviates: locus YDL101C, strain DUN1, stronger effect = lower value.
The mark [4] stands for this setting: locus YDR150W, strain NUM1, stronger effect = lower value.
Setting [5] is: locus YEL061C, strain CIN8, stronger effect = lower value.
Setting [6] is: locus YGR078C, strain PAC10, stronger effect = lower value.
Where [7] appears, read: locus YHR030C, strain SLT2, stronger effect = lower value.
The mark [8] stands for this setting: locus YHR087W, strain rtc3, stronger effect = lower value.
Where [9] appears, read: locus YJR043C, strain POL32, stronger effect = lower value.
[10] abbreviates: locus YJR075W, strain HOC1, stronger effect = lower value.
Where [11] appears, read: locus YLR039C, strain RIC1, stronger effect = lower value.
[12] abbreviates: locus YLR058C, strain SHM2 (second series), stronger effect = lower value.
The mark [13] stands for this setting: locus YLR085C, strain ARP6, stronger effect = lower value.
The mark [14] stands for this setting: locus YLR262C, strain YPT6, stronger effect = lower value.
Where [15] appears, read: locus YML094W, strain GIM5, stronger effect = lower value.
Setting [16] is: locus YMR219W, strain ESC1, stronger effect = lower value.
The mark [17] stands for this setting: locus YMR263W, strain SAP30, stronger effect = lower value.
Where [18] appears, read: locus YMR307W, strain GAS1, stronger effect = lower value.
The mark [19] stands for this setting: locus YNL153C, strain GIM3, stronger effect = lower value.
The mark [20] stands for this setting: locus YNL298W, strain CLA4 (second series), stronger effect = lower value.
Where [21] appears, read: locus YNL322C, strain KRE1, stronger effect = lower value.
Where [22] appears, read: locus YNR030W, strain Alg12, stronger effect = lower value.
The mark [23] stands for this setting: locus YPL055C, strain LGE1, stronger effect = lower value.
[24] abbreviates: locus YPL241C, strain CIN2, stronger effect = lower value.
The mark [25] stands for this setting: locus YPR135W, strain CTF4, stronger effect = lower value.

With `Ic1ccc(I)s1`, the normalized growth runs as follows: under setting [1], 1.03; under setting [2], 1; (locus YCL061C, strain MRC1, stronger effect = lower value) 1.03; under setting [3], 1.01; under setting [4], 1.02; under setting [5], 1.04. The normalized growth is, setting by setting: under setting [6], 1.02; under setting [7], 1.22; under setting [8], 1; (locus YJL187C, strain SWE1, stronger effect = lower value) 1.01; under setting [9], 1.04; under setting [10], 1.02. Also, the normalized growth reads like this: (locus YKL190W, strain CNB1, stronger effect = lower value) 1.01; under setting [11], 1.18; under setting [12], 0.999; under setting [13], 1.01; under setting [14], 1.16; under setting [15], 1.02. Moreover, the normalized growth is 1.01 under setting [16]; 1 under setting [17]; 1.12 under setting [18]; 1 (locus YNL128W, strain TEP1, stronger effect = lower value); 1.01 under setting [19]; 1.04 under setting [20]. Also, the normalized growth is 1.01 under setting [21]; 1.04 under setting [22]; 1.03 under setting [23]; 1.06 under setting [24]; 1.11 under setting [25].
On to `O=C1O/C(=C/Br)CCC1c1cccc2ccccc12` (stereo not given), for which the normalized growth by setting is: under setting [1], 0.952; (locus YAL040C, strain CLN3, stronger effect = lower value) 1; (locus YER002W, strain NOP16, stronger effect = lower value) 1.01; under setting [17], 0.989; under setting [19], 0.6 (active); (locus YNL175C, strain NOP13, stronger effect = lower value) 0.61 (active). Moreover, the normalized growth (locus YNL197C, strain WHI3, stronger effect = lower value) was 0.947; the normalized growth (locus YNL224C, strain SQS1, stronger effect = lower value) is 0.771 (active); the normalized growth (locus YOR083W, strain WHI5 (second series), stronger effect = lower value) is 0.775 (active); the normalized growth under setting [23] is 0.922; the normalized growth under setting [24] was 0.998.
Turning to `COc1cccc(OC)c1C(C)(O)C(OC)OC` (stereo not given), the normalized growth by setting is: under setting [1], 0.996; under setting [2], 0.989; under setting [3], 0.999; under setting [4], 1.02; under setting [5], 1.01; under setting [6], 1. Further, the normalized growth is 1.05 under setting [7]; 1.03 under setting [8]; 1.01 under setting [9]; 1 under setting [10]; 1.02 under setting [11]; 1.02 under setting [12]. Besides, the normalized growth is 1.03 under setting [13]; 1.01 under setting [14]; 0.997 under setting [15]; 1 under setting [16]; 0.941 under setting [17]; 0.98 under setting [18]. Also, the normalized growth reads like this: under setting [19], 0.994; under setting [20], 1.05; under setting [21], 1.01; under setting [22], 1.02; under setting [23], 1.03; under setting [24], 1.02. Besides, under setting [25], the normalized growth was 1.09.
